This note sets out measurements from publication PMC5540273 (PLoS ONE, 2017).

Among the test systems are CAMK2D; CAMK2G; CAMK4; CAMKK1; CAMKK2; CASK; CDC2L2.
Common to all, as to details: concentration: 1 μM, replicates: in singlicate; n = 1
The subject of another test is T1, CDC2L1.
T1 construct: gene CDK11B

Another test deals with T2, CDC2L5.
T2 construct: gene CDK13

The test system of another test is T3, CDK11.
T3 construct: gene CDK19
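Further: KINOMEscan kinase panel screen.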

As to `Cc1cc(N2CCC(NS(=O)(=O)c3ccc(F)cc3)CC2)nc(Nc2cccc(C#N)c2)n1.O=C(O)C(F)(F)F` [GSK1653537], the “%Inh” value with CAMK2D turned out to be 3%; with CAMK2G, 1%; in the test with CAMK4, 0%; in the test with CAMKK1, 5%; with CAMKK2 it was 0%; in the test on CASK, 0%. Moreover, the “%Inh” value with CDC2L1, in the test on CDC2L2, in the test on CDC2L5 and in the test with CDK11 was 0% throughout.
Consider `NC(=O)c1sc(-n2cnc3ccccc32)cc1OCc1ccccc1F` [GSK1024306], for which the “%Inh” value in the test with CAMK2D is 0%; in the test with CAMK2G, 14%; in the test on CAMK4, 0%; in the test with CAMKK1 it was 0%; in the test with CAMKK2 it was 10%; in the test on CASK, 49%. Further, the “%Inh” value in the test with CDC2L1 is 0%; in the test with CDC2L2 it was 0%; in the test with CDC2L5 it was 0%; in the test with CDK11 it was 8%.
Consider `Cc1ccc(C)c(NC(=O)NCCNc2ccnc(Nc3ccc(F)cc3)n2)c1` [GSK1379878], for which the “%Inh” value in the test with CAMK2D was 18%; in the test with CAMK2G it was 21%; in the test with CAMK4 it was 0%; in the test on CAMKK1, 0%; with CAMKK2, 2%; with CASK it was 0%. Besides, the “%Inh” value in the test with CDC2L1 was 0%; with CDC2L2, 17%; in the test with CDC2L5, 0%; with CDK11, 6%.
Regarding `Clc1ccc(-c2cc(-c3c[nH]nc3-c3ccccn3)ccn2)cc1` [GW681251], the “%Inh” value in the test with CAMK2D was 0%; with CAMK2G it was 8%; in the test on CAMK4 it was 0%; in the test on CAMKK1 it was 0%; with CAMKK2, 0%; in the test with CASK, 44%. Besides, the “%Inh” value with CDC2L1, with CDC2L2, with CDC2L5 and in the test on CDK11 was 0% each time.
Turning to `CSc1ccc(NC2=C(c3ccccc3Cl)C(=O)NC2=O)cc1` [SB-342411], the “%Inh” value with CAMK2D worked out at 28%; in the test with CAMK2G it was 36%; in the test on CAMK4, 0%; in the test on CAMKK1, 5%; with CAMKK2 it was 25%; with CASK it was 26%. The “%Inh” value in the test with CDC2L1, in the test with CDC2L2, in the test on CDC2L5 and in the test on CDK11 was 0% in each case.
As to `CS(=O)(=O)CCNCc1nc(-c2ccc3ncnc(Nc4ccc(OCc5cccc(F)c5)c(Cl)c4)c3c2)cs1.Cl` [GW583340], the “%Inh” value in the test with CAMK2D is recorded as 23%; in the test on CAMK2G, 22%; in the test with CAMK4, 0%; in the test with CAMKK1, 0%; in the test with CAMKK2 it was 28%; in the test with CASK, 0%. The “%Inh” value in the test with CDC2L1 was 11%; with CDC2L2 it was 25%; in the test with CDC2L5, 0%; in the test on CDK11 it was 12%.
Consider `Nc1nc(-c2cccnc2)c(-c2ccnc3ccccc23)s1` [GW684083], for which the “%Inh” value is 2% in the test with CAMK2D; 27% in the test with CAMK2G; 0% with CAMK4; 0% in the test on CAMKK1; 19% with CAMKK2; 14% with CASK. The “%Inh” value in the test on CDC2L1 was found to be 0%; in the test on CDC2L2, 12%; with CDC2L5 it was 0%; in the test with CDK11 it was 8%.
With `Nc1nc(-c2ccccn2)c(-c2ccnc3ccccc23)s1` [GW548057], the “%Inh” value in the test with CAMK2D amounted to 6%; with CAMK2G, 20%; with CAMK4, 0%; in the test with CAMKK1, 13%; in the test on CAMKK2, 21%; in the test with CASK, 26%. For the same compound, the “%Inh” value was 0% with CDC2L1, 11% in the test with CDC2L2, 0% in the test with CDC2L5 and 10% in the test on CDK11.
Consider `N#Cc1ccc(Oc2ccc(Nc3ncnc4cc[nH]c34)cc2Cl)cc1`, for which the “%Inh” value in the test with CAMK2D amounted to 13%; with CAMK2G it was 10%; with CAMK4, 3%; with CAMKK1, 6%; in the test with CAMKK2 it was 11%; with CASK it was 0%. Moreover, the “%Inh” value is given as 14% with CDC2L1, 10% with CDC2L2, 0% in the test with CDC2L5 and 3% in the test with CDK11.
In the case of `COc1ccc(-c2oc3ncnc(N)c3c2-c2ccc(OC)cc2)cc1` [SB-589132], the “%Inh” value in the test on CAMK2D was 3%; with CAMK2G, 2%; in the test on CAMK4, 13%; in the test on CAMKK1, 0%; with CAMKK2, 0%; with CASK it was 0%. Besides, the “%Inh” value is recorded as 0% with CDC2L1, 0% in the test with CDC2L2, 0% with CDC2L5 and 11% in the test with CDK11.
Consider `COc1cc2ncnc(Nc3ccc(OCc4ccccc4Br)c(Cl)c3)c2cc1OC.Cl` [GI261590], for which the “%Inh” value in the test with CAMK2D is recorded as 0%; in the test on CAMK2G it was 14%; with CAMK4, 0%; in the test on CAMKK1, 0%; in the test on CAMKK2, 0%; in the test on CASK, 0%. Moreover, the “%Inh” value was 2% in the test with CDC2L1, 18% in the test with CDC2L2, 0% in the test on CDC2L5 and 21% with CDK11.
As to `Nc1nc(-c2ccc3c(N)n[nH]c3c2)cc(N2CCCCC2)n1` [GSK2228768], the “%Inh” value in the test with CAMK2D is recorded as 0%; in the test on CAMK2G, 25%; in the test with CAMK4, 0%; with CAMKK1, 0%; with CAMKK2, 6%; in the test with CASK, 15%. Besides, the “%Inh” value in the test on CDC2L1, in the test on CDC2L2, with CDC2L5 and in the test with CDK11 was 0% each time.
For the compound `Nc1n[nH]c2nnc(-c3ccccc3)cc12` [SB-517389], the “%Inh” value in the test on CAMK2D came out at 2%; in the test on CAMK2G, 0%; in the test with CAMK4 it was 0%; with CAMKK1 it was 0%; in the test with CAMKK2, 0%; with CASK, 18%. Also, the “%Inh” value in the test with CDC2L1, in the test on CDC2L2, in the test with CDC2L5 and in the test on CDK11 was 0% throughout.
`CNc1nccc(-c2c(-c3ccc(F)cc3)ncn2CCCN2CCOCC2)n1` [SB-222516]: the “%Inh” value turned out to be 11% in the test on CAMK2D; 16% in the test with CAMK2G; 27% in the test with CAMK4; 8% in the test with CAMKK1; 14% in the test on CAMKK2; 1% in the test with CASK. Also, the “%Inh” value with CDC2L1 was determined as 0%; in the test with CDC2L2, 0%; in the test on CDC2L5, 22%; in the test on CDK11 it was 13%.
On to `Cn1ccc2ncnc(Oc3ccc(NC(=O)Nc4cccnc4)c(Cl)c3)c21`, for which the “%Inh” value in the test with CAMK2D is reported as 19%; with CAMK2G, 19%; in the test with CAMK4, 0%; in the test on CAMKK1 it was 20%; with CAMKK2, 11%; with CASK, 0%. The “%Inh” value in the test on CDC2L1 was 9%; with CDC2L2, 0%; in the test on CDC2L5 it was 10%; in the test on CDK11, 0%.
In the case of `FC(F)(F)c1ccc(-c2nn3ncccc3c2-c2ccnc(Nc3cccc(C(F)(F)F)c3)n2)cc1` [GW828205], the “%Inh” value in the test with CAMK2D was determined as 0%; in the test on CAMK2G, 0%; in the test on CAMK4, 17%; in the test on CAMKK1, 6%; in the test on CAMKK2 it was 0%; with CASK, 0%. Besides, the “%Inh” value in the test on CDC2L1 was 0%; in the test on CDC2L2 it was 3%; in the test on CDC2L5, 0%; in the test on CDK11, 0%.
Turning to `Cl.Fc1ccccc1COc1ccc(Nc2ncnc3ccc(-c4nnc(C(F)(F)F)o4)cc23)cc1Cl` [GW424170], the “%Inh” value stood at 0% in the test on CAMK2D; 14% in the test on CAMK2G; 0% in the test with CAMK4; 1% with CAMKK1; 10% with CAMKK2; 0% with CASK. Also, the “%Inh” value worked out at 0% in the test with CDC2L1, 15% with CDC2L2, 0% with CDC2L5 and 2% with CDK11.
